Data as given in PubChem BioAssay (NCI).
This is part of a sample that, as a whole, favours compounds with a hit. Of some 83,000 tested, about 20% had one in any assay.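 Cell lines were cultured in 96-well plates, exposed to a single compound concentration, and assessed for percent growth 48 hours later.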 A number with no mark means an inactive call. Activity calls are given as the source filed them. How the source made its calls: active means growth percent below 10; inactive means the rest.

How the values were obtained:
Test in all cases: NCI-60 one-dose screen, 48 h (100 = growth as untreated, 0 = no growth, -100 = all killed)
Settings in all cases: 10 µM unless noted
[1] = tested on: NCI-H23 lung
[2] = tested on: NCI-H226 lung
[3] = tested on: NCI-H322M lung
[4] = tested on: HOP-62 NSCLC
[5] = tested on: NCI-H460 lung
[6] = tested on: NCI-H522 lung
[7] = tested on: A549/ATCC NSCLC
[8] = tested on: 786-0 renal
[9] = tested on: COLO 205 colon
[10] = tested on: DU-145 prostate
[11] = tested on: K-562 leukemia
[12] = tested on: MALME-3M melanoma
[13] = tested on: MDA-MB-231 breast
[14] = tested on: RXF 393 renal
[15] = tested on: SF-268 CNS
[16] = tested on: SF-295 CNS
[17] = tested on: SF-539 CNS
[18] = tested on: UACC-257 melanoma
[19] = tested on: M14 melanoma

With `CCCCCCCCCCCCCCCC1=NCCN1` the growth [1] was 72.5%, the growth [2] was 80.6% and the growth [3] was 76.6%. For the same compound, the growth [4] was 55.3%, the growth [5] was 32.5% and the growth [6] was 74%. For the same compound, the growth [7] was -15.4% (active), the growth [8] was 78.8% and the growth [9] was -70.8% (active). For the same compound, the growth [10] was 72.6%, the growth [11] was 3.78% (active) and the growth [12] was 103%. It also gave a growth [13] of 30.6%, a growth [14] of 60.6% and a growth [15] of 71.3%. It also gave a growth [16] of 90.9%, a growth [17] of 72.5% and a growth [18] of 99.9%. For the same compound, the growth [19] was 72.3%.
`Cc1ccc(Nc2cccc3ccccc23)cc1` was tested, and the growth [1] was 83.6%, the growth [2] was 90.1% and the growth [3] was 82.8%. The growth [4] was 91.9%, the growth [5] was 103% and the growth [6] was 68.4%. For the same compound, the growth [7] was 90.5%, the growth [8] was 88.9% and the growth [9] was 101%. The growth [10] was 109%, the growth [11] was 63% and the growth [12] was 94.2%. The growth [13] was 88.5%, the growth [14] was 91.2% and the growth [15] was 92.4%. The growth [16] was 112%, the growth [17] was 99.8% and the growth [18] was 86.4%. It also gave a growth [19] of 89.6%.
Work on `COc1cc(C2CC(c3ccc(Cl)cc3)=NN2C=O)ccc1Oc1ccnc2cc(Cl)ccc12` (configuration not stated) yielded a growth [1] of 65.2%, a growth [2] of 51.4% and a growth [3] of 88.2%. It also gave a growth [4] of 53.1%, a growth [5] of 65.2% and a growth [6] of 47.2%. The growth [7] was 59.1%, the growth [8] was 78.6% and the growth [9] was 94.5%. For the same compound, the growth [10] was 85.7%, the growth [11] was 72.5% and the growth [12] was 64%. For the same compound, the growth [13] was 56.9%, the growth [14] was 64.2% and the growth [15] was 68.6%. For the same compound, the growth [16] was 66.2%, the growth [17] was 66.2% and the growth [18] was 66.8%. It also gave a growth [19] of 92.4%.
`C=C(C)[C@@H]1CC[C@]2(C(=O)NC(COC(=O)C(Cl)Cl)(COC(=O)C(Cl)Cl)COC(=O)C(Cl)Cl)CC[C@]3(C)[C@H](CC[C@@H]4[C@@]5(C)CC[C@H](OC(C)=O)C(C)(C)[C@@H]5CC[C@]43C)[C@@H]12` gave a growth [1] of 72%, a growth [2] of 84.2% and a growth [3] of 88.8%. It also gave a growth [4] of 82.7%, a growth [5] of 15.8% and a growth [6] of 48.1%. The growth [7] was 27.7%, the growth [8] was 37.3% and the growth [9] was 36.1%. For the same compound, the growth [10] was 50.7%, the growth [11] was 25.2% and the growth [12] was 96.2%. For the same compound, the growth [13] was 54.1%, the growth [14] was 42.6% and the growth [15] was 58.8%. The growth [16] was 60.9%, the growth [17] was 76.5% and the growth [18] was 79.5%. For the same compound, the growth [19] was 59.9%.
For `COc1ccc(-n2c(COc3ccc(F)cc3)n[nH]c2=S)cc1`, the growth [1] was 112%, the growth [2] was 101% and the growth [3] was 96.8%. It also gave a growth [4] of 105%, a growth [5] of 110% and a growth [6] of 90.3%. The growth [7] was 131%, the growth [8] was 102% and the growth [9] was 116%. The growth [10] was 112%, the growth [11] was 129% and the growth [12] was 115%. The growth [13] was 89.3%, the growth [14] was 80.3% and the growth [15] was 97.8%. For the same compound, the growth [16] was 74.1%, the growth [17] was 101% and the growth [18] was 186%. The growth [19] was 112%.
In the case of `COC(=O)OC1C(O[C@H]2C[C@H]3[C@@H]4CC=C5C[C@@H](O)CC[C@]5(C)[C@H]4CC[C@]3(C)[C@H]2[C@H](C)C(=O)CCC(C)C)OCC(O)C1OC1OCC(O)C(O)C1OC(=O)c1ccc(OC)cc1` (some centres not stated), the growth [1] was 27.9%, the growth [2] was -8.65% (active) and the growth [3] was 45.2%. The growth [4] was -26.5% (active), the growth [5] was -24.2% (active) and the growth [6] was -49.8% (active). The growth [7] was 1.81% (active), the growth [8] was -25% (active) and the growth [9] was -52.4% (active). For the same compound, the growth [10] was 34.8%, the growth [11] was -25.2% (active) and the growth [12] was -6.07% (active). For the same compound, the growth [13] was 22.7%, the growth [14] was -71.9% (active) and the growth [15] was -6.22% (active). The growth [16] was -66.4% (active), the growth [17] was -58.1% (active) and the growth [18] was -55.3% (active). For the same compound, the growth [19] was -58.5% (active).
`CS(=O)(=O)c1ccc(Cl)c([N+](=O)[O-])c1` gave a growth [1] of 103%, a growth [2] of 107% and a growth [3] of 149%. For the same compound, the growth [4] was 105%, the growth [5] was 86.9% and the growth [6] was 95.8%. It also gave a growth [7] of 119%, a growth [8] of 98.3% and a growth [9] of 111%. The growth [10] was 33.9%, the growth [11] was 1.69% (active) and the growth [12] was 132%. The growth [13] was 109%, the growth [14] was 113% and the growth [15] was 81.5%. It also gave a growth [16] of 102%, a growth [17] of 102% and a growth [18] of 116%. For the same compound, the growth [19] was 108%.
`CN1C2CCC1/C(=C\c1ccc(F)cc1)C(=O)/C2=C/c1ccc(F)cc1` showed a growth [1] of 47.9%, a growth [2] of 55.6% and a growth [3] of 50.3%. The growth [4] was 76.7%, the growth [5] was 14.1% and the growth [6] was 34.4%. It also gave a growth [7] of 36.6%, a growth [8] of 43.8% and a growth [9] of 14.8%. For the same compound, the growth [10] was 9.38% (active), the growth [11] was 16.2% and the growth [12] was 61.7%. For the same compound, the growth [13] was 53.7%, the growth [14] was 66.2% and the growth [15] was 63%. The growth [16] was 72%, the growth [17] was 73.6% and the growth [18] was 25.8%. For the same compound, the growth [19] was 41.2%.
